Screening data as filed in PubChem.
Only some compounds are listed: those with a hit (about 1.1% of all), similar ones and a draw of the others.
MsrA inhibitor – inhibitors of bovine MsrA; purified bovine MsrA, absorbance read-out; inhibition, % at 15.5 µM; actives 0.75% (n = 360,000); AID 651718; in the data active = inhibition above about 4.5%;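 also: 0% = vehicle wells with enzyme and 100% = reference inhibitor wells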
PKA-R2B act – activators of human PKA-R2B complex | PKA-R2B holoenzyme dissociation, Cy5-IP20 fluorescence polarization; R2B truncated from residue 108, S112A mutant; 0% DMSO only, 100% 113 µM cGMP | actives 0.079% (n = 340,000) | P22694+P31323 | AID 504700 | activation, % at 11.4 µM;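 active = activation above a cutoff set at the mean over all compounds plus 3 SD, cut at about 18% in these data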;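 also: higher means more holoenzyme dissociation and a rise in polarization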
Target sequence (P31323 whole entry, looked up, other chains not shown, the tested form may be a part): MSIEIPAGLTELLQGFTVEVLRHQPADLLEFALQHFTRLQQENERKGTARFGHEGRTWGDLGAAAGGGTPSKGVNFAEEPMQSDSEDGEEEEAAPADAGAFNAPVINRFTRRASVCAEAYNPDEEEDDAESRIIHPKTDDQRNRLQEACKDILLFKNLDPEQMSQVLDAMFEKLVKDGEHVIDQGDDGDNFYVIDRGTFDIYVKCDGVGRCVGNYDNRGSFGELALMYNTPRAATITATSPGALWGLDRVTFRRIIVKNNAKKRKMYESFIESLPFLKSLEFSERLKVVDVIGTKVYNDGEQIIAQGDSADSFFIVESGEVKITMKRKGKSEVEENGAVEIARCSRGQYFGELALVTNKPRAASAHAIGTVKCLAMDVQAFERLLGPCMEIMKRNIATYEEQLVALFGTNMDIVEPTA
PKA-R1A activ – activates the PKA-R1A holoenzyme complex; PKA-R1A dissociation, Cy5-IP20 fluorescence polarization; scaled: DMSO 0%, 113 µM cGMP 100%; activation, % at 11.4 µM; actives 0.083% (n = 340,000); AID 504707; P00514+P68181;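 active = percent activation above the mean of all tested compounds plus 3 SD, cut at about 19% in these data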;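 also: higher means more PKAc released from R1A so a rise in polarization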
MsrA act – activators of bovine methionine sulfoxide reductase A; purified bovine MsrA, absorbance read-out; actives 0.3% (n = 360,000); AID 602163; activation, % at 10.6 µM; in the data active = activation above about 7.5%;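 also: 0% = vehicle and 100% = reference activator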
R1A FP artifact – counter-screen for PKA-R1A activators: fluorescence polarization artifacts; activation, % at 11.4 µM; actives 7% (n = 280); shares compounds with PKA-R1A activ; AID 504799; Cy5-IP20 peptide alone, fluorescence polarization artifact counterscreen;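 active = mean activation over triplicate runs exceeds the adjusted cutoff derived for the parent primary screen, cut at about 19% in these data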;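 also: no PKA protein present so any polarization rise reflects compound interference; 0% = tracer peptide mix alone and 100% = mix with added PKA catalytic subunit; higher means stronger polarization artifact and likely false positive in parent screen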
PKA-R1A confirm – confirmation of PKA-R1A complex activators. activation, % at 11.4 µM. Cy5-IP20 fluorescence polarization, PKA-R1A holoenzyme dissociation. actives 9% (n = 280). shares compounds with PKA-R1A activ. AID 504800;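 active = mean activation over replicate wells exceeds the adjusted hit threshold taken from the earlier primary screen, cut at about 20% in these data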;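 also: 0% = holoenzyme mix with DMSO only and 100% = cGMP-activated control wells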
An asterisk follows results filed as active.

How did COc1ccccc1N=Nc1c(C)n[nH]c1C do in these assays?
MsrA inhibitor: 4.6*; PKA-R2B act: -5; PKA-R1A activ: 19*; MsrA act: -3; R1A FP artifact: -1; PKA-R1A confirm: 1

What do the screens show for `CNC(=O)COC(=O)c1ccc(OCC(=O)Nc2ccccc2OC)c(OC)c1`?
MsrA inhibitor: 0; PKA-R2B act: 1; PKA-R1A activ: 22*; MsrA act: -2; R1A FP artifact: -3; PKA-R1A confirm: 1

How did CCCc1cc(=O)n2[nH]c(NCc3ccc(OC)c(OC)c3)nc2n1 do in these assays?
MsrA inhibitor: 0; PKA-R2B act: -9; PKA-R1A activ: -4; MsrA act: -4

How did COc1cc(CN2CCN(c3ncc(Cc4ccccc4)cn3)CC2)cc(OC)c1 do in these assays?
MsrA inhibitor: 1

How did COc1ccc([C@@H]2[C@@H]3C(=O)N(C(C)(C)C)C(=O)[C@@H]3[C@]3(CC(C)C)C(=O)N(c4cccc(F)c4)C(=O)N23)cc1 do in these assays?
MsrA inhibitor: 0; PKA-R2B act: -2; PKA-R1A activ: 19*; MsrA act: -2; R1A FP artifact: -3; PKA-R1A confirm: -5

What do the screens show for `O=C(NCc1ccccc1)c1cccc(NC(=O)c2ccco2)c1`?
MsrA inhibitor: 1; PKA-R2B act: 5; PKA-R1A activ: 22*; MsrA act: -2; R1A FP artifact: 10; PKA-R1A confirm: 7

How did Cc1ccc(NC(=O)C2CC(=O)n3c(nc4ccccc43)N2)cc1C (stereo unspecified) do in these assays?
MsrA inhibitor: 0; PKA-R2B act: -6; PKA-R1A activ: 19*; MsrA act: -7; R1A FP artifact: 2; PKA-R1A confirm: 5

Results for Cc1ccc(NC(=O)c2cncc(Br)c2)c([N+](=O)[O-])c1 ?
MsrA inhibitor: 0; PKA-R2B act: 7; PKA-R1A activ: 23*; MsrA act: -14; R1A FP artifact: 3; PKA-R1A confirm: 4

What do the screens show for `Cc1cccc(CC(C)NC(=O)c2cc(COc3ccc(C)c(C)c3)on2)n1` (stereo unspecified)?
MsrA inhibitor: 1; PKA-R2B act: -7; PKA-R1A activ: 5; MsrA act: -3

How did CCCC(C)C(=O)NC1CCCCN(C)C1=O (stereo unspecified) do in these assays?
MsrA inhibitor: 0

How did CCCCNc1cccc2c1S(=O)(=O)N[C@H](CC(C)C)CO2 do in these assays?
MsrA inhibitor: 2

Results for CN(C)c1ccc(Cc2ccc(N(C)C)cc2)cc1 ?
MsrA inhibitor: -1; PKA-R2B act: -3; PKA-R1A activ: 21*; MsrA act: 0; R1A FP artifact: -2; PKA-R1A confirm: 0

Results for Cn1c(SCC(=O)Nc2ccccc2Cl)nnc1C1CC1 ?
MsrA inhibitor: 0; PKA-R2B act: -4; PKA-R1A activ: 4; MsrA act: -4

Results for CCCCCCCCCCCCCCCC[n+]1cccc(C(=O)N(CC)CC)c1 ?
MsrA inhibitor: -1; PKA-R2B act: -15; PKA-R1A activ: -21; MsrA act: -4

How did CC(=O)c1sc(N2CCOCC2)nc1-c1ccccc1 do in these assays?
MsrA inhibitor: 1; PKA-R2B act: -2; PKA-R1A activ: -1; MsrA act: -3

Results for CC(C)N(CC(=O)Nc1ccc(Cl)cc1C(F)(F)F)C(=O)CCl ?
MsrA inhibitor: 1; PKA-R2B act: -3; PKA-R1A activ: 19*; MsrA act: -16; R1A FP artifact: 5; PKA-R1A confirm: 2

How did Cc1cc(C)n2nc(SCC(=O)c3ccc[nH]3)nc2n1 do in these assays?
MsrA inhibitor: -1; PKA-R2B act: -2; PKA-R1A activ: 22*; MsrA act: -4; R1A FP artifact: 5; PKA-R1A confirm: 2

Results for CC(=O)C1=C(C)N(CC(C)C)C(=S)NC1c1cccc(Cl)c1 (stereo unspecified) ?
MsrA inhibitor: 1

What do the screens show for `CCOC(=O)c1c(S(=O)(=O)N2CCN(c3ccc(F)cc3)CC2)c(C)n(C)c1C`?
MsrA inhibitor: -1; PKA-R2B act: -9; PKA-R1A activ: 8; MsrA act: -1

How did COc1ccccc1NC(=O)N(C)C[C@H]1OCc2cn(nn2)CCCC(=O)N([C@H](C)CO)C[C@@H]1C do in these assays?
MsrA inhibitor: -1

Results for COc1ccc(OC)c(C2C(C(=O)c3ccco3)=C(O)C(=O)N2CCN2CCOCC2)c1 (stereo unspecified) ?
MsrA inhibitor: 1; PKA-R2B act: 2; PKA-R1A activ: 19*; MsrA act: -3; R1A FP artifact: 2; PKA-R1A confirm: 3

What do the screens show for `COc1ccc(/C=C2\SC(=O)N(CC(=O)Nc3ccc(O)cc3)C2=O)cc1OC`?
MsrA inhibitor: 3; PKA-R2B act: 17; PKA-R1A activ: 23*; MsrA act: -2; R1A FP artifact: 18; PKA-R1A confirm: 23*

What do the screens show for `Cc1coc2c(C)c3oc(=O)c(CCC(=O)NCc4ccccn4)c(C)c3cc12`?
MsrA inhibitor: 1; PKA-R2B act: -10; PKA-R1A activ: 20*; MsrA act: 1; R1A FP artifact: 2; PKA-R1A confirm: 1

Results for CCOc1ccc(-c2nnc3n2N=C(c2ccc(OC)cc2)CS3)cc1 ?
MsrA inhibitor: 2; PKA-R2B act: -5; PKA-R1A activ: 20*; MsrA act: -6; R1A FP artifact: -1; PKA-R1A confirm: 1

Results for CCCn1cc(CCC(=O)Nc2ccc(Oc3cccnc3)cc2)c2ccccc21 ?
MsrA inhibitor: -1

How did O=C(Cn1nnc2c(cnn2-c2ccccc2)c1=O)N1CCN(c2ccccc2F)CC1 do in these assays?
MsrA inhibitor: 0; PKA-R2B act: 11; PKA-R1A activ: 19*; MsrA act: -3; R1A FP artifact: 3; PKA-R1A confirm: 1

What do the screens show for `CC(C)CNc1cccc2c1S(=O)(=O)N[C@@H](CC(C)C)CO2`?
MsrA inhibitor: 0

What do the screens show for `NC(=O)CSc1nc2ccccc2n1Cc1ccccc1`?
MsrA inhibitor: 1; PKA-R2B act: -3; PKA-R1A activ: 21*; MsrA act: -3; R1A FP artifact: 2; PKA-R1A confirm: -1

How did O=C(CSCc1ccccc1)N1CCN(c2ccccc2)CC1 do in these assays?
MsrA inhibitor: -1; PKA-R2B act: 0; PKA-R1A activ: 19*; MsrA act: -3; R1A FP artifact: 1; PKA-R1A confirm: 2

How did O=C(CCl)N1c2ccccc2Sc2c1ccc1ccccc21 do in these assays?
MsrA inhibitor: 1; PKA-R2B act: -10; PKA-R1A activ: -1; MsrA act: -4

How did O=C(C(=O)N1CCC(CNC(=O)c2ccccc2F)CC1)c1cc2ccccc2o1 do in these assays?
MsrA inhibitor: 1

How did Cc1ccc(S(=O)(=O)NC2CC(C)(C)NC(C)(C)C2)cc1C do in these assays?
MsrA inhibitor: 0; PKA-R2B act: -2; PKA-R1A activ: 19*; MsrA act: -2; R1A FP artifact: 1; PKA-R1A confirm: 5
